Drawing on PubChem BioAssay AID376 (PDSP, 2006), this text covers hERG blockade for 66 compounds.

The structures appear in SMILES notation. About 250 (12%) of roughly 2,000 compounds were called active. What follows is part of a selection rich in actives, with near analogues and random picks from the rest. Unmarked numbers belong to inactive results. Cut-off read from the data, not from the text of the source: active = hERG blockade below about -20% or above about 20%; inactive = in between.

The target of this assay is Voltage-gated inwardly rectifying potassium channel KCNH2 (Homo sapiens) (UniProt Q12809). In words: modulators of KCNH2 ion channel function, cellular (AID 376).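 Note: 0% = buffer alone and 100% = reference blocker.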 The note with it: hERG-expressing cells, channel activity single-concentration screen; concentration not given here.
Sequence of Voltage-gated inwardly rectifying potassium channel KCNH2 (Homo sapiens) (Q12809 whole entry, looked up): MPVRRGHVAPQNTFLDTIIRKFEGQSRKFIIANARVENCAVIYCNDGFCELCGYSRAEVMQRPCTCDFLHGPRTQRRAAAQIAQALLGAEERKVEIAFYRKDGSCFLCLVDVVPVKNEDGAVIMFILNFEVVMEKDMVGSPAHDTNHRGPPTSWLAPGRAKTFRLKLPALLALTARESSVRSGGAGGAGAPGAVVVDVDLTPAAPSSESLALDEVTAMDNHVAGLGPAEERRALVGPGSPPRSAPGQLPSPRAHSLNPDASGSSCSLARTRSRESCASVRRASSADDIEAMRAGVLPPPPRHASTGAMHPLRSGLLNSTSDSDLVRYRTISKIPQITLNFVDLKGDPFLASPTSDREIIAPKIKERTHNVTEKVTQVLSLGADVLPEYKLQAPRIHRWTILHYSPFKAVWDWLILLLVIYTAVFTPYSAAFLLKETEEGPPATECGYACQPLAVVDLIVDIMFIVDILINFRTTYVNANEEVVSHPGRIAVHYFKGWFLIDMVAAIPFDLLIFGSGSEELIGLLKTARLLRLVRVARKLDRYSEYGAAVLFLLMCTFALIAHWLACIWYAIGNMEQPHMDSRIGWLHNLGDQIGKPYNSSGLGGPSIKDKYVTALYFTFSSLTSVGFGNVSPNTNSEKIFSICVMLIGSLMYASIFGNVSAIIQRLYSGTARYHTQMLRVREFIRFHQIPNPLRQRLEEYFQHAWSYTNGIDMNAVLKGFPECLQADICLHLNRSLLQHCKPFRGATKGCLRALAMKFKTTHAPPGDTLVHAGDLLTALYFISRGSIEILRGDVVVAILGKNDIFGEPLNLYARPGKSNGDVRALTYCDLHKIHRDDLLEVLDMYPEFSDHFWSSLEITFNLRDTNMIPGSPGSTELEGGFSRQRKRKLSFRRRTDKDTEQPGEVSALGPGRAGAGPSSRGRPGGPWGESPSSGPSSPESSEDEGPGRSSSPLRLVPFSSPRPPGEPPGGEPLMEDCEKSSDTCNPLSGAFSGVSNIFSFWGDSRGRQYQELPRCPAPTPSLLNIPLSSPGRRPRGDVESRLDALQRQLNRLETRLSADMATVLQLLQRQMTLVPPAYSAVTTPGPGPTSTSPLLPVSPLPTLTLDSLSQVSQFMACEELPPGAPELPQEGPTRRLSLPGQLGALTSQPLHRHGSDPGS
As for `Oc1c(Cl)cc(CN(Cc2cc(Cl)c(O)c(Cl)c2)C2CCCCC2)cc1Cl`, the hERG blockade was 1.49%. With `O=C(O)CSc1ccn(Cc2ccccc2)c1` the figure was -5.01%; with `O=C(O)CCSc1ncnc2nc[nH]c12`, 2.65%. On to `CC(C)C(=O)Cc1ccc2ccccc2n1`, for which the hERG blockade was -1.76%. Regarding `CC(C)Cn1cnc2c(SCc3ccc(Cl)cc3Cl)nc(N)nc21`, the hERG blockade was 20.1% (active). Under `NC(Cc1ccccc1)C(=O)O` (stereo unspecified) stands 16.4%; under `O=C(NN=Cc1ccc2c(c1)CCC2)c1ccccc1O`, 7.38%.

Turning to `Cc1ccc(N=Nc2c(O)ccc3cc(S(=O)(=O)O)ccc23)cc1`, the hERG blockade was 31% (active). For `NS(=O)(=O)c1ccc(N=Nc2cc3ccccc3c(C(=O)O)c2O)cc1`, the hERG blockade was 33.3% (active). On to `O=C1CNCCCN2CCN(CCCNCC(=O)Nc3ccc(cc3)S(=O)(=O)c3ccc(cc3)NC(=O)CNCCCN3CCN(CCCNCC(=O)Nc4ccc(cc4)S(=O)(=O)c4ccc(cc4)N1)CC3)CC2`, for which the hERG blockade is 5.8%. Regarding `CC(C(=O)c1ccncc1)c1ccccn1` (stereo unspecified), the hERG blockade was -1.76%.

Consider `O=C(O)C1CCCN1Cc1c[nH]c2ccccc12` (stereo unspecified), for which the hERG blockade is -17.1%. Under `Cc1c(Cl)cc(C(C)(C)C)c(O)c1Cc1c(C)c(Cl)cc(C(C)(C)C)c1O` stands 0.223%. As for `S=C(CSc1ccccc1)Nc1cccc2ccccc12`, the hERG blockade is -7.05%.

With `CCCCSCc1nc2nc(Cl)c(Cl)nc2[nH]1`, the hERG blockade is -33.6% (active).

For the compound `Oc1cc(CN2COc3ccccc32)c(O)cc1CNC1CCCCC1`, the hERG blockade was 6.98%. For `Cc1cc(C)c2nc3c(c(C(O)C4CCCCN4)c2c1)CCC3=Cc1ccc(Cl)cc1` (stereo unspecified), the hERG blockade was 8.84%.

As for `Ic1ccc2c(c1)N(c1ccccc1)c1cc(Nc3ccc4nc5ccc(I)cc5[n+](-c5ccccc5)c4c3)ccc1N2`, the hERG blockade is 30.3% (active). As for `O=C1C=CC(=Nc2cccc3c(N=C4C=CC(=O)O4)cccc23)O1`, the hERG blockade is -12%. With `OCC1CCCC(n2cnc3c(=S)nc[nH]c32)O1` (stereo unspecified) the figure was -13.5%; with `c1ccc2c(c1)-c1ccccc1C2N1CC2CCC(CC2)C1`, -7.32%; with `CC(C)(N=NC(C)(C)C(=N)N)C(=N)N`, 63.7% (active). Take `CC(CCCC1SCC2NC(=O)NC21)C(=O)O` (stereo unspecified): the hERG blockade is 6.78%. With `OC1CC2CCC(C1)N2CCCN1c2ccccc2Sc2ccc(Cl)cc21` (stereo unspecified) the figure was 89.8% (active). With `NC(=O)NOCC1NC(=O)NC1=O` (stereo unspecified) the figure was -12%; with `CC(O)(c1ccccc1)c1nccc2ccccc12` (stereo unspecified), 0.101%; with `O=C(O)Cc1cc(Cl)ccc1O`, -4.5%. Under `NCCSCc1ccccc1Cl` stands 6.42%; under `COC(NC(N)=O)C(=O)O` (stereo unspecified), 6.05%.

In the case of `CCN(Cc1cc(Cl)cc(C)c1O)Cc1c(O)ccc2ccccc12`, the hERG blockade was 13%.

Regarding `O=C(O)C(=Cc1ccc(O)cc1)c1cccc2ccccc12`, the hERG blockade is 0.955%.

For the compound `NN(CC(=O)O)CC(=O)O`, the hERG blockade is 0.375%. In the case of `CN(C)CCNCCN`, the hERG blockade was 4.72%. Under `COc1ccc2c(Cl)cc(NC(=S)Nc3ccccc3)nc2c1` stands -8.81%; under `C=C(C)CNCCN`, -5.55%.

For `CC1CC2C3CCC4=CC(=O)C=CC4(C)C3(Cl)C(Cl)CC2(C)C1(O)C(=O)COP(=O)(O)O` (stereo unspecified), the hERG blockade is 10.3%. Take `NS(=O)(=O)c1ccc(N=Nc2c[nH]c(=O)c(O)c2)cc1`: the hERG blockade was 14%. Under `Cc1ccc(C2(C)CCC(=NN=C3CCC(C)(c4ccc(C)c(C)c4)c4cc(C)c(C)cc43)c3cc(C)c(C)cc32)cc1C` (stereo unspecified) stands 5.6%.

In the case of `CCOC(=O)c1cnc(N(C)C)nc1SC(=N)N`, the hERG blockade was 12.8%. With `CC(=O)C1CCC2C1(C)CC=C1C23C=CC2(CC(O)CCC12C)C(C(=O)O)C3C(=O)O` (stereo unspecified) the figure was 3.22%; with `CN(Cc1cc(C(C)(C)C)cc(Br)c1O)Cc1cc(C(C)(C)C)cc(Br)c1O`, 5.11%; with `O=C(O)CCCSc1ccccc1`, 8.71%. For the compound `CS(=O)(=O)c1ccc(C=NNC(N)=S)cc1`, the hERG blockade is -0.277%. Take `CC1CCN(CC(=O)N2c3ccccc3Sc3cc4ccccc4cc32)CC1`: the hERG blockade was 14%. With `NCc1ccc(C(=O)O)cc1` the figure was -10.8%; with `Cc1cc(N2CCOCC2)nc2ccc(Cc3ccc4nc(N5CCOCC5)cc(C)c4c3)cc12`, 42.1% (active); with `O=[N+]([O-])c1ccc2c(c1)Cc1cc(N=Cc3ccc4c(c3)OCO4)ccc1-2`, -2.54%. Under `CC1(CCC(=O)OC2CCCCC2)OCCO1` stands -7.92%. With `C[N+](C)(C)c1ncnc2c1ncn2C1CC(O)C(CO)O1` (stereo unspecified) the figure was -5.95%.

As to `Oc1ccc(Cl)cc1Cc1cc(Cl)cc(Cc2cc(Cl)ccc2O)c1O`, the hERG blockade is 20.3% (active). With `C[N+](C)(C)CCCSc1nc2ccccc2[nH]1` the figure was 6.28%; with `COc1ccc(OC)c(-c2cc(C(=O)O)c3cc4ccccc4cc3n2)c1`, -16.1%; with `Cc1cccc(CNc2ncnc3[nH]ncc23)c1`, -7.57%. With `Nc1ncnc2nc[nH]c12.Nc1ncnc2nc[nH]c12.[Cl][Pt]([Cl])([Cl])[Cl]`, the hERG blockade is 0.497%. With `NC(N)=NCC(N)C(=O)O` (stereo unspecified) the figure was -1.09%. Consider `CC(CCC(=O)O)C1CCC2C3CCC4CC(O)CCC4(C)C3CC(O)C12C` (stereo unspecified), for which the hERG blockade was 2.74%. With `CN(C)CCCN=c1c2ccccc2n(C)c2[nH]c(=O)n(C)c(=O)c12` the figure was 54.8% (active); with `CC(C)COC(c1ccc2c(c1)OCO2)C(C)Br` (stereo unspecified), 0.642%; with `NNC(=O)c1ccc(OCc2nc3ccccc3[nH]2)cc1`, 0.772%. With `NC(N)=NC(N)=Nc1c(F)c(F)c(F)c(F)c1F` the figure was -23.3% (active); with `O=C(Oc1ccc2c(c1)CN(Cc1ccccc1)CO2)c1ccccc1`, 13%. Consider `CN(C)CCCn1c2ccccc2c2cnccc21`, for which the hERG blockade is 90.4% (active). Turning to `c1ccc(-c2cnc(-c3ccc(-c4ncc(-c5ccccc5)o4)cc3)o2)cc1`, the hERG blockade was -6.76%. With `Oc1ccc(Cc2cc(Cl)cc(Cl)c2O)cc1Cl`, the hERG blockade is 45.1% (active). With `CC(C)(C)c1ccc(OCC(=O)O)c(Cl)c1` the figure was -5.3%; with `OC(CNc1ccccn1)c1ccccc1` (stereo unspecified), 5.58%.
